Results filed as inconclusive are left out. The source made the active and inactive calls. The call rests on the fitted dose curve; in most records, active means well fitted cell-killing curve with a large enough effect; inconclusive means small, poorly fitted or top-dose-only effect; inactive means flat fitted curve, though single readings scatter.
assay: qHTS of pediatric cancer cell lines to identify multiple opportunities for drug repurposing: Primary screen for DAOY cells (AID 1347090); settings: DAOY medulloblastoma viability, CellTiter-Glo luminescence, 48 h; series mostly up to 46 µM; further: nearly all actives have a fitted effect of over 55% in size
How it was run: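 Eight- or eleven-point concentration series, 48 h treatment at 37 degrees C in growth media; readout CellTiter-Glo luminescence. Potency and efficacy were taken from the concentration-response curves.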
Potency means the concentration at half of the fitted maximal effect.

SMILES | Potency
NC(=O)Nc1sc(-c2ccc(F)cc2)cc1C(N)=O | 469 nM (active)
C=C(C)[C@@H]1CC[C@]2(C(=O)O)CC[C@]3(C)[C@H](CC[C@@H]4[C@@]5(C)CC[C@H](O)C(C)(C)[C@@H]5CC[C@]43C)[C@@H]12 | inactive
C=C1C(=O)O[C@H]2[C@@H]1CCC(C)=CCC[C@@]1(C)O[C@@H]21 | 9350 nM (active)
C=Cc1c(C)c2cc3nc(cc4[nH]c(cc5nc(cc1[nH]2)C(C)=C5CCC(=O)O)c(CCC(=O)OC)c4C)[C@@]1(C)C3=CC=C(C(=O)OC)[C@H]1C(=O)OC | 187 nM (active)
Cc1ccc([N+](=O)[O-])cc1S(=O)(=O)N(C)N=Cc1cnc2ccc(Br)cn12 | 235 nM (active)
CCCc1nc(C(C)(C)O)c(C(=O)O)n1Cc1ccc(-c2ccccc2-c2nn[nH]n2)cc1 | inactive
CC(C)N(CC[C@H](c1ccccc1)c1cc(CO)ccc1O)C(C)C | inactive
CC(C)N1[N]C(=C2C=c3cc(O)ccc3=N2)c2c(N)ncnc21 | 5900 nM (active)
CC(C)(O)CC[C@@H](O)[C@](C)(O)[C@H]1CC[C@@]2(O)C3=CC(=O)[C@@H]4C[C@@H](O)[C@@H](O)C[C@]4(C)[C@@H]3CC[C@]12C | inactive
CN[C@H]1[C@@H](O)[C@@H]2O[C@@H]3O[C@H](C)CC(=O)[C@]3(O)O[C@@H]2[C@@H](NC)[C@H]1O | 296 nM (active)
C[C@H](CCC(=O)O)[C@H]1CCC2C3C[C@H](O)[C@@H]4C[C@H](O)CC[C@]4(C)C3CC[C@@]21C (some centres not stated) | inactive
C[C@]12CC[C@@H]3c4ccc(O)cc4CC[C@H]3[C@H]1CC[C@H]2O | 18700 nM (active)

— PubChem BioAssay (NCATS)
